From ChEMBL document CHEMBL3433997, “St. Jude Leishmania screening dataset” (2016)

What was measured:
Type in all cases: functional
[1] = molecular target: Solute carrier family 2, facilitated glucose transporter member 1 (Homo sapiens) (UniProt P11166); test: ST_JUDE_LEISH: Cytotoxicity at 2uM final concentration against transgenic Leishmania Mexicana promastigotes LmGLUT1 that are glucose transport deficient and complemented with the human glucose transporter GLUT1. Activity is measured by DNA content using SYBR green in vitro
Chain of Solute carrier family 2, facilitated glucose transporter member 1 (Homo sapiens) (P11166 whole entry): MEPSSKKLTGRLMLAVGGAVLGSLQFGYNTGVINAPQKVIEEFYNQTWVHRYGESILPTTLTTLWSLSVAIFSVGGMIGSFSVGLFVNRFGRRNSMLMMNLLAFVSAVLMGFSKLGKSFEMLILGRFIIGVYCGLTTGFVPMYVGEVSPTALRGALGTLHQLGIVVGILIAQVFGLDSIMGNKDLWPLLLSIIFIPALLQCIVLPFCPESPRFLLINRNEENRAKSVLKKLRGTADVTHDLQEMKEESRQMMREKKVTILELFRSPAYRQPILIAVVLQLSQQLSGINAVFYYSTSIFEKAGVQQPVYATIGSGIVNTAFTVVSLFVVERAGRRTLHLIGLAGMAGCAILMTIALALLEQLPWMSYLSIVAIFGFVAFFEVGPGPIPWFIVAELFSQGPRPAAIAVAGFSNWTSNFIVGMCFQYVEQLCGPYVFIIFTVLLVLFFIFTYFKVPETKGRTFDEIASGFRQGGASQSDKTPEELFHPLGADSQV

[2] = molecular target: Hexose transporter 1 (Plasmodium falciparum) (UniProt O97467); test: ST_JUDE_LEISH: Cytotoxicity at 2uM final concentration against transgenic Leishmania Mexicana promastigotes LmPfHT that are glucose transport deficient and complemented with the Plasmodium falciparum hexose transporter. Activity is measured by DNA content using SYBR green in vitro
[3] = molecular target: Glucose transporter (Leishmania mexicana) (UniProt O61059); test: ST_JUDE_LEISH: Cytotoxicity at 2uM final concentration against transgenic Leishmania Mexicana promastigotes LmGT2 that are glucose transport deficient and complemented with the L. Mexicana glucose transporter 2. Activity is measured by DNA content using SYBR green in vitro

Row | Compound | inhibition [1] [%] | inhibition [2] [%] | inhibition [3] [%]
1 | COc1ccc(NC(=O)Nc2ccc(C)c(-c3ccc(C(=O)NCCN4CCCC4)cc3)c2)cc1 | -1.56 | -2.24 | -2.87
2 | CC(Cc1ccc(Cl)cc1)Nc1nc(NC2CCCC2)nc(N2CCC(C#N)(c3ccccc3)CC2)n1 (configuration not stated) | 8.45 | 5.49 | -0.98
3 | COc1cc2nc(-c3ccccc3)nc(N3CCN(CC(=O)N4CCCC4)CC3)c2cc1OC | 3.46 | 1.22 | 4.86
4 | CC1CN(c2cc(=O)n(Cc3cccc(NC(=O)Nc4ccc(-c5ccccc5)cc4)c3)cn2)CC(C)N1 (configuration not stated) | 1.17 | 2.06 | -1.85
5 | CC1(C)[C@H]2CC[C@@H](CNc3nc(NCCc4c[nH]cn4)nc(NCc4cc(F)ccc4F)n3)[C@@H]1C2 | 4.07 | 0.62 | 1.36
6 | CNC(=O)c1cc(S(=O)(=O)Nc2ccc(OC)cc2)cs1 | 0.48 | 0.9 | 2.1
7 | O=C(Nc1cc(Cl)cc(Cl)c1)c1cc(Cl)c(=O)n(Cc2ccc(Cl)cc2)c1 | 3 | 5.94 | -0.15
8 | CC(=O)c1c(C)[nH]c(C(=O)Nc2ccc(-c3nc4ccc(C)cc4s3)cc2)c1C | -0.62 | -4.21 | 2.35
9 | Cc1cc(C)cc(Oc2c(C(F)(F)F)oc3c(CN4CC(C)OC(C)C4)c(O)ccc3c2=O)c1 (configuration not stated) | -0.42 | -1.36 | 1.31
10 | CCCCNCc1ccc(-c2nc(CN(CCCn3ccnc3)C(=O)C3COc4ccccc4O3)cs2)cc1 (configuration not stated) | 0.43 | 4.78 | -0.46
11 | COc1ccc2nccc([C@@H](O)CN3CCC(NCc4cc5ccc(Cl)cc5[nH]4)CC3)c2c1 | 9.64 | 12.1 | 4.6
12 | COc1ccc(OC)c(C=NNc2nc3ccccc3[nH]2)c1 | 5.98 | 5.18 | 3.34
13 | COc1ccc(Cc2nc3c(n2C(C)=O)SC(c2ccc(Cl)c(Cl)c2)=NN3C(C)=O)cc1 | 0.08 | 5.48 | 5.39
14 | CCOC(=O)c1nc2ccc(SC3CCCCC3)cn2c1Br | 1.75 | 0.06 | 5.65
15 | CCn1c(-c2nc(-c3ccc4c(c3)OCO4)cnc2N)nc2cnccc21 | 19.7 | 12.4 | 13.5
16 | CC(C)CCN1CCCN(Cc2cccc(C(=O)Nc3ccc(C(C)(C)C)cc3)c2)CC1 | 3.18 | 0.18 | 2.78
17 | CCCC(CNC(=O)c1cc2c(Cl)cc(Cl)cc2[nH]1)CNc1cc(=O)c2ccccc2[nH]1 (configuration not stated) | 1.99 | 2.64 | 2.5

Row | Compound | inhibition [1] [%] | inhibition [2] [%] | inhibition [3] [%]
18 | COc1cc(Cc2cnc(N)nc2N)ccc1Oc1ccc(N)cc1 | 1.44 | 0.48 | 0.97
19 | CCNc1cc(C(=O)N[C@@H](Cc2ccccc2)[C@H](O)CNC2CCCCC2)cc(N2CCCCS2(=O)=O)c1 | 8.15 | 4.98 | 7.3
20 | Nc1nc(N)c2c(ccc3nn(C4CCCC4)cc32)n1 | 10.1 | 9.8 | 5.28
21 | CN(C)CCCNc1ccnc2cc(Cl)ccc12 | 1.15 | 0.62 | -1.76
22 | Cc1[nH]c(C)c(-c2ccc(-c3ccc(C#N)cc3)nc2)c(=O)c1Br | 9.47 | 10.2 | 6.23
23 | COc1ccc(C(=O)Nc2cc(Br)c3c(c2)CNCC3)cc1Br | 2.73 | 3.54 | 1.69
24 | CN1CCC=C(C(=O)NCC(C)(C)c2nc(-c3ccc(Cl)c(O)c3)c(-c3ccncc3)[nH]2)C1 | 6.76 | 9.88 | 7.7
25 | O=c1cc(NCCC2CC=CCN2Cc2ccc(Cl)c(Cl)c2)[nH]c2ccccc12 (configuration not stated) | 1 | 0.33 | -0.25
26 | Cc1cc(NC(=O)CCN2CCN(c3cccc(Cl)c3Cl)CC2)ccc1N1CCN(C(C)C)CC1 | -0.22 | -0.39 | -2.11
27 | O=C(/C=C/c1ccc(Cl)c(Cl)c1)NCCCCCN1CCC(c2c[nH]c3cc(O)ccc23)CC1 | 9.77 | 8.43 | 7.41
28 | CC(=O)c1cccc(NC(=O)c2ccc(Cl)c(S(=O)(=O)N3CCc4ccccc43)c2)c1 | 12.1 | 11.9 | 12
29 | Cc1noc(-c2ccc(NC[C@@H](C)NC[C@H](O)c3cccc(Cl)c3)cc2)n1 | 3.79 | 3.1 | 4.26
30 | OC(CNc1ccnc(Nc2ccc(Cl)cc2)n1)c1cccc(C(F)(F)F)c1 (configuration not stated) | 1.93 | 2.79 | 0.49
31 | CC(=O)Nc1ccc(C#Cc2ccc(-c3c(C)[nH]c(C)c(Cl)c3=O)cc2)cc1 | 1.3 | 0.64 | 1.24
32 | Cc1cc(=NN=Cc2ccccn2)c2cc(C(F)(F)F)ccc2[nH]1 | -0.43 | -1.03 | -1.17
33 | Cc1cc(N(C)CCN(C)C)nc(Nc2ccc(Cl)cc2)n1 | 5.23 | 5.67 | 7.48
34 | O=C(c1ccc([N+](=O)[O-])o1)N1CCC(Cc2ccc(C(F)(F)F)cc2)CC1 | 9.05 | 22.5 | 0.45
